Our source for the Inhibition values is ChEMBL document CHEMBL4513141, “CO-ADD screening of NIH (USA) - Clinical Collection” (2021).

Potency and affinity values are given separately.

One assay relates to Staphylococcus aureus. The following applies: Concentration 20 uM; ASSAY_TEST Inhibition of Bacterial Growth; detection method Absorption (OD600); MEDIA CAMHB; plate type 384well; NBS; CORNING #3640; time 18 hr.
A further assay relates to Escherichia coli. The following applies: Concentration 20 uM; ASSAY_TEST Inhibition of Bacterial Growth; detection method Absorption (OD600); MEDIA CAMHB; plate type 384well; NBS; CORNING #3640; time 18 hr.

Turning to `N=c1cc(N2CCCCC2)nc(N)n1O`, the Inhibition is on record as 14.68% with Staphylococcus aureus and -3.43% in the assay with Escherichia coli.
In the same order, the values of `CN(C)CCCN1c2ccccc2Sc2ccc(Cl)cc21.Cl` [CHLORPROMAZINE HYDROCHLORIDE] are 10.22% and 2.59%.
On to `CCOC(=O)O[C@]1(C(=O)OCCl)CC[C@H]2[C@@H]3CCC4=CC(=O)C=C[C@]4(C)[C@H]3[C@@H](O)C[C@@]21C` [LOTEPREDNOL ETABONATE], for which the Inhibition in the assay with Staphylococcus aureus was -21.62%; in the assay with Escherichia coli, 4.07%.
As to `Cc1cccc(CCN2CCC(C(=O)c3ccc(NS(C)(=O)=O)cc3)CC2)n1.Cl.Cl`, the values for the Inhibition in the assay on Staphylococcus aureus and in the assay on Escherichia coli were 15.03% and -5.54%, respectively.
Consider `CC(=O)OCC(=O)[C@@]1(O)CC[C@H]2[C@@H]3CCC4=CC(=O)CC[C@]4(C)[C@H]3[C@@H](O)C[C@@]21C` [HYDROCORTISONE ACETATE], for which the Inhibition in the assay on Staphylococcus aureus amounted to 9.41%; in the assay with Escherichia coli it was 0.56%.
Regarding `CNCC(O)c1ccc(O)c(O)c1` (configuration not stated) [RACEPINEPHRINE], the Inhibition came to 9.77% with Staphylococcus aureus and 2.6% in the assay on Escherichia coli.
As for `CCOC(=O)[C@H](CCc1ccccc1)N[C@@H](C)C(=O)N1Cc2ccccc2C[C@H]1C(=O)O.Cl` [QUINAPRIL HYDROCHLORIDE], the figures for the Inhibition in the assay on Staphylococcus aureus and in the assay on Escherichia coli were 16.74% and 4.26%, respectively.
The matching figures for `NC(=O)N1c2ccccc2CC(=O)c2ccccc21` [OXCARBAZEPINE]: 15.1% and -1.4%.
On to `Oc1ncc(F)cn1`, for which the Inhibition with Staphylococcus aureus is given as 12.62%; with Escherichia coli it was 10.23%.
In the case of `Cl.Nc1c2c(nc3ccccc13)CCCC2` [TACRINE HYDROCHLORIDE], the Inhibition in the assay on Staphylococcus aureus was 10.46%; in the assay with Escherichia coli, 0.14%.
For `COc1ccc([C@@H]2Sc3ccccc3N(CCN(C)C)C(=O)[C@@H]2OC(C)=O)cc1.Cl` [DILTIAZEM HYDROCHLORIDE], the Inhibition turned out to be 12.74% with Staphylococcus aureus and 5.44% in the assay with Escherichia coli.
For `CC(Cc1ccc(O)c(O)c1)(NN)C(=O)O.O` (configuration not stated), the Inhibition in the assay on Staphylococcus aureus came out at 16.15%; in the assay with Escherichia coli it was 3.56%.
In the case of `CC(C)(C)NCC(O)COc1cccc2c1CC(O)C(O)C2` (configuration not stated) [NADOLOL], the Inhibition with Staphylococcus aureus is listed as 16.27%; with Escherichia coli, 3.67%.
As for `CN1C(=O)CC[C@H]1c1cccnc1` [COTININE], the Inhibition with Staphylococcus aureus is recorded as -20.45%; in the assay on Escherichia coli it was 7.12%.
In the same order, the values of `C#C[C@]1(O)CC[C@H]2[C@@H]3CCc4cc(OC)ccc4[C@H]3CC[C@@]21C` [MESTRANOL] are 8.43% and -2.89%.
Consider `CCCC(CCC)C(=O)O` [VALPROIC ACID], for which the Inhibition with Staphylococcus aureus is given as 9.7%; in the assay with Escherichia coli, -0.41%.
The matching figures for `CCCOc1ccc(C(=O)OCCN(CC)CC)cc1N.Cl` [PROPARACAINE HYDROCHLORIDE]: -1.38% and 2.71%.
In the same order, the values of `O=C1C(c2c(O)[nH]c3ccccc23)=Nc2ccccc21` are 2.27% and -3.28%.
On to `CCc1ccc(CCOc2ccc(CC3SC(=O)NC3=O)cc2)nc1.Cl` (configuration not stated) [PIOGLITAZONE HYDROCHLORIDE], for which the Inhibition in the assay on Staphylococcus aureus is 3.82%; with Escherichia coli, -0.97%.
The matching figures for `NS(=O)(=O)c1cc2c(cc1Cl)NCNS2(=O)=O` [HYDROCHLOROTHIAZIDE]: 6.38% and -0.12%.
In the case of `NC(N)=Nc1nc(CSCC/C(N)=N/S(N)(=O)=O)cs1` [FAMOTIDINE], the Inhibition with Staphylococcus aureus turned out to be 6.96%; with Escherichia coli it was 3.55%.
Regarding `C[C@]12C=CC(=O)C=C1CC[C@@H]1[C@@H]2[C@@H](O)C[C@@]2(C)[C@H]1CC[C@]2(O)C(=O)COC(=O)CCC(=O)[O-].[Na+]` [PREDNISOLONE SODIUM SUCCINATE], the values for the Inhibition with Staphylococcus aureus and in the assay on Escherichia coli were 5.71% and 1.73%, respectively.
As to `C[C@@H]1CN(CCCn2c3ccccc3c3ccccc32)C[C@H](C)N1.Cl.O`, the Inhibition in the assay on Staphylococcus aureus is reported as 5.93%; with Escherichia coli, 5.61%.
In the case of `COc1cc(C(=O)NS(=O)(=O)c2ccccc2C)ccc1Cc1cn(C)c2ccc(NC(=O)OC3CCCC3)cc12` [ZAFIRLUKAST], the Inhibition in the assay on Staphylococcus aureus stood at 36.84%; in the assay with Escherichia coli, 4.93%.
As for `CC(=O)OCC(CCn1cnc2cnc(N)nc21)COC(C)=O` [FAMCICLOVIR], the Inhibition is recorded as 12.23% in the assay on Staphylococcus aureus and 6.38% with Escherichia coli.
For the compound `CNCCCC12CCC(c3ccccc31)c1ccccc12.Cl` [MAPROTILINE HYDROCHLORIDE], the figures for the Inhibition with Staphylococcus aureus and in the assay on Escherichia coli were 15.07% and 6.19%, respectively.
In the same order, the values of `CC(=O)/N=c1/sc(S(N)(=O)=O)nn1C` [METHAZOLAMIDE] are 5.78% and 3.59%.
As for `Cc1c(C(=O)NN2CCCCC2)nn(-c2ccc(Cl)cc2Cl)c1-c1ccc(I)cc1`, the Inhibition in the assay on Staphylococcus aureus is 8.26%; in the assay with Escherichia coli, 1.46%.
The matching figures for `Cl.Clc1cccc(Cl)c1NC1=NCCN1` [CLONIDINE HYDROCHLORIDE]: 11.8% and 4.68%.
Turning to `Cn1cnc([N+](=O)[O-])c1Sc1ncnc2[nH]cnc12` [AZATHIOPRINE], the Inhibition in the assay with Staphylococcus aureus is 18.19%; with Escherichia coli it was 3.51%.
As to `NNCCc1ccccc1.O=S(=O)(O)O` [PHENELZINE SULFATE], the Inhibition with Staphylococcus aureus is -0.33%; in the assay on Escherichia coli, 5.31%.
